Values joined by “and” are separate entries in the source; they are usually repeats but may differ in a detail not shown here. Equal values may be shown once. Results filed as inconclusive are left out. Entries that show only a call come without a potency. A structure can be active in one record and inactive in another. Active and inactive are the calls of the source. Calls come from the whole dose curve; as a rule, active = well fitted curve in the direction sought with a large enough effect in the repeat runs; inconclusive = weak or mixed curves; inactive = no such curve, though single readings can be large; an effect the other way counts as inactive or inconclusive.
Key:
[1] = qHTS RealTime-Glo MT Cell Viability Assay in HepG2 cells - 8 hour (AID 1224873); note: nearly all actives have a fitted effect of over 55% in size
Procedure, shortened: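 HepG2 cells (600/well) mixed with RealTime-Glo MT reagent, settled 5 h at 37 C/5% CO2 before compound addition. Nonlytic NanoLuc luminescence from viable-cell prosubstrate reduction read repeatedly during 40 h treatment at 37 C.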

[2] = A CellTox Green Cytotoxicity Assay to monitor cytotoxicity in HEK293 cells - 24 hour (AID 1224875); note: nearly all actives have a fitted effect of over 45% in size; note: potency is the fitted concentration of half-maximal effect
Procedure, shortened: (§1)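 Real-time, in one plate: 600 HEK293 cells/well with dead-cell DNA dye, pinned compound after 5 h, 37 C incubation over 40 h; viable cells give no appreciable fluorescence.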

[3] = A CellTox Green Cytotoxicity Assay to monitor cytotoxicity in HepG2 cells - 16 hour (AID 1224876); note: nearly all actives have a fitted effect of over 45% in size; note: potency is the fitted concentration of half-maximal effect
Procedure, shortened: (§2)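 Cytotoxicity was tracked as dead-cell DNA fluorescence in HepG2 cells treated with test compounds at 37 C; each time-point value comes from one kinetic series spanning 0, 8, 16, 24, 32 and 40 h.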

[4] = qHTS RealTime-Glo MT Cell Viability Assay in HepG2 cells - 32 hour (AID 1224877); note: nearly all actives have a fitted effect of over 55% in size; note: potency is the fitted concentration of half-maximal effect
Procedure, shortened: (§3)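 Luminescence read-out: viable HepG2 cells reduce a prosubstrate to a NanoLuc substrate, giving a signal proportional to live cell number. Reads taken at 0, 8, 16, 24, 32 and 40 h of compound exposure at 37 C.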

[5] = A CellTox Green Cytotoxicity Assay to monitor cytotoxicity in HepG2 cells - 24 hour (AID 1224878); note: nearly all actives have a fitted effect of over 45% in size; note: potency is the fitted concentration of half-maximal effect
Procedure, shortened: as §2

[6] = A CellTox Green Cytotoxicity Assay to monitor cytotoxicity in HepG2 cells - 40 hour (AID 1224879); note: nearly all actives have a fitted effect of over 40% in size; note: potency is the fitted concentration of half-maximal effect
Procedure, shortened: as §2

[7] = qHTS RealTime-Glo MT Cell Viability Assay in HEK293 cells - 0 hour (AID 1224880); note: top concentration of the series differs between compounds; nearly all actives have a fitted effect of over 45% in size
Procedure, shortened: (§4)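 Kinetic, non-lysing viability readout. Seed HEK293 (600/well) with reagent, incubate 5 h at 37 C/5% CO2, pin 23 nL compound in DMSO, incubate at 37 C, read luminescence at 0, 8, 16, 24, 32, 40 h.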

[8] = A CellTox Green Cytotoxicity Assay to monitor cytotoxicity in HEK293 cells - 32 hour (AID 1224881); note: nearly all actives have a fitted effect of over 40% in size; note: potency is the fitted concentration of half-maximal effect
Procedure, shortened: as §1

[9] = A CellTox Green Cytotoxicity Assay to monitor cytotoxicity in HepG2 cells - 0 hour (AID 1224882); note: nearly all actives have a fitted effect of over 35% in size
Procedure, shortened: as §2

[10] = A CellTox Green Cytotoxicity Assay to monitor cytotoxicity in HepG2 cells - 32 hour (AID 1224883); note: nearly all actives have a fitted effect of over 50% in size; note: potency is the fitted concentration of half-maximal effect
Procedure, shortened: as §2

[11] = A CellTox Green Cytotoxicity Assay to monitor cytotoxicity in HEK293 cells - 8 hour (AID 1224884); note: nearly all actives have a fitted effect of over 35% in size; note: potency is the fitted concentration of half-maximal effect
Procedure, shortened: as §1

[12] = qHTS RealTime-Glo MT Cell Viability Assay in HEK293 cells - 8 hour (AID 1224887); note: nearly all actives have a fitted effect of over 50% in size; note: potency is the fitted concentration of half-maximal effect
Procedure, shortened: as §4

[13] = A CellTox Green Cytotoxicity Assay to monitor cytotoxicity in HEK293 cells - 16 hour (AID 1224888); note: nearly all actives have a fitted effect of over 35% in size; note: potency is the fitted concentration of half-maximal effect
Procedure, shortened: as §1

[14] = qHTS RealTime-Glo MT Cell Viability Assay in HepG2 cells - 0 hour (AID 1224889); note: nearly all actives have a fitted effect of over 50% in size
Procedure, shortened: as §3

[15] = A CellTox Green Cytotoxicity Assay to monitor cytotoxicity in HepG2 cells - 8 hour (AID 1224890); note: nearly all actives have a fitted effect of over 45% in size; note: potency is the fitted concentration of half-maximal effect
Procedure, shortened: as §2

[16] = qHTS assay to identify small molecule antagonists of the androgen receptor (AR) signaling pathway using the MDA cell line in the presence of 0.5 nM R1881 - cell viability counter screen (AID 1259242); note: nearly all actives have a fitted effect of over 45% in size; note: potency is the fitted concentration of half-maximal effect
Procedure, shortened: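 Cells seeded at 3,000/well and allowed 5 hr at 37C, 0% CO2 before compound transfer and R1881 (0.5 nM final) addition; 16 hr later, live-cell protease fluorescence indicated cytotoxicity.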

[17] = qHTS RealTime-Glo MT Cell Viability Assay in HepG2 cells - 16 hour (AID 1224885); note: nearly all actives have a fitted effect of over 50% in size; note: potency is the fitted concentration of half-maximal effect
Procedure, shortened: as §3

[18] = qHTS RealTime-Glo MT Cell Viability Assay in HEK293 cells - 24 hour (AID 1224886); note: nearly all actives have a fitted effect of over 50% in size; note: potency is the fitted concentration of half-maximal effect
Procedure, shortened: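 Nonlytic real-time viability readout: viable cells convert prosubstrate to NanoLuc substrate, giving luminescence proportional to live cell number. HEK293, 600 cells/well, compound added after 5 h, continuous culture at 37 C.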

[19] = qHTS assay to identify small molecule antagonists of the estrogen receptor alpha (ER-alpha) signaling pathway using the BG1 cell line in the presence of 0.1 nM 17-beta-estradiol - cell viability counter screen (AID 1259241); note: nearly all actives have a fitted effect of over 40% in size
Procedure, shortened: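 Live-cell protease activity (CellTiter-Fluor fluorescence, 30 min) was read in the same wells after VM7Luc4E2 cells had been exposed to compounds with 0.1 nM 17beta-estradiol for 22 hr at 37C.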

[20] = qHTS RealTime-Glo MT Cell Viability Assay in HEK293 cells - 40 hour (AID 1224874); conditions: RealTime-Glo luminescence; max response: stronger effect = lower value; note: nearly all actives have a fitted effect of over 50% in size; note: potency is the fitted concentration of half-maximal effect
Procedure, shortened: as §4

## O=S(=O)(O)c1ccccc1/C=C/c1ccc(-c2ccc(/C=C/c3ccccc3S(=O)(=O)O)cc2)cc1
[1]
  Potency: inactive
[2]
  Potency: inactive
[3]
  Potency: inactive
[4]
  Potency: inactive
[5]
  Potency: inactive
[6]
  Potency: inactive
[7]
  Potency: inactive
[8]
  Potency: inactive
[9]
  Potency: inactive
[10]
  Potency: inactive
[11]
  Potency: inactive
[12]
  Potency: inactive
[13]
  Potency: inactive
[14]
  Potency: inactive
[15]
  Potency: inactive
[16]
  Potency: inactive

## NC(=S)NC(N)=S
[1]
  Potency: inactive
[2]
  Potency: inactive
[3]
  Potency: inactive
[4]
  Potency: inactive
[6]
  Potency: inactive
[7]
  Potency: inactive
[8]
  Potency: inactive
[9]
  Potency: inactive
[10]
  Potency: inactive
[17]
  Potency: inactive
[18]
  Potency: inactive
[12]
  Potency: inactive
[13]
  Potency: inactive
[15]
  Potency: inactive
[19]
  Potency: inactive

## OC12N=C(c3ccccc3)SC1Cc1cc(Cl)ccc12 (stereo not given)
[1]
  Potency: inactive
[2]
  Potency: inactive
[3]
  Potency: inactive
[4]
  Potency: inactive
[7]
  Potency: inactive
[8]
  Potency: inactive
[9]
  Potency: inactive
[11]
  Potency: inactive
[17]
  Potency: inactive
[12]
  Potency: inactive
[13]
  Potency: inactive
[14]
  Potency: inactive
[15]
  Potency: inactive
[19]
  Potency: inactive
[16]
  Potency: inactive

## Cc1ccc(O)c(N)c1
[1]
  Potency: inactive
[2]
  Potency: inactive
[3]
  Potency: inactive
[4]
  Potency: inactive
[8]
  Potency: inactive
[9]
  Potency: inactive
[11]
  Potency: inactive
[17]
  Potency: inactive
[13]
  Potency: inactive
[19]
  Potency: inactive
[16]
  Potency: inactive

## CCC(C)n1ncn(-c2ccc(N3CCN(c4ccc(OC[C@H]5CO[C@](Cn6cncn6)(c6ccc(Cl)cc6Cl)O5)cc4)CC3)cc2)c1=O (stereo not given in full)
[1]
  Potency: inactive
[2]
  Potency: inactive
[3]
  Potency: inactive
[5]
  Potency: inactive
[6]
  Potency: inactive
[7]
  Potency: inactive
[8]
  Potency: inactive
[9]
  Potency: inactive
[10]
  Potency: inactive
[13]
  Potency: inactive
[14]
  Potency: inactive
[15]
  Potency: inactive
[19]
  Potency: inactive
[16]
  Potency: inactive

## CC(=O)CC(=O)Nc1ccc(S(=O)(=O)O)cc1
[20]
  max response: 0.915% (inactive)
[2]
  Potency: inactive
[3]
  Potency: inactive
[4]
  Potency: inactive
[5]
  Potency: inactive
[6]
  Potency: inactive
[7]
  Potency: inactive
[8]
  Potency: inactive
[9]
  Potency: inactive
[10]
  Potency: inactive
[11]
  Potency: inactive
[17]
  Potency: inactive
[18]
  Potency: inactive
[12]
  Potency: inactive
[13]
  Potency: inactive
[14]
  Potency: inactive
[15]
  Potency: inactive
[19]
  Potency: inactive

## CCCCCCCCCCCCCC[N+](C)(C)C
[20]
  Potency: 3.35 µM (active) and 4.89 µM (active) and 2.13 µM (active)
[2]
  Potency: 37.6 µM (active) and 48.9 µM (active) and 26.8 µM (active)
[3]
  Potency: 16.8 µM (active) and 43.6 µM (active) and 23.9 µM (active)
[4]
  Potency: 9.44 µM (active) and 19.5 µM (active) and 23.9 µM (active)
[6]
  Potency: 7.5 µM (active) and 15.5 µM (active) and 19 µM (active)
[7]
  Potency: inactive
[8]
  Potency: 29.9 µM (active) and 48.9 µM (active) and 26.8 µM (active)
[9]
  Potency: inactive
[10]
  Potency: 10.6 µM (active) and 17.4 µM (active) and 21.3 µM (active)
[11]
  Potency: 47.3 µM (active) and 43.6 µM (active)
[17]
  Potency: 16.8 µM (active) and 48.9 µM (active)
[18]
  Potency: 16.8 µM (active) and 21.8 µM (active)
[12]
  Potency: 53.1 µM (active) and inactive
[13]
  Potency: 47.3 µM (active) and 48.9 µM (active) and 47.7 nM (active)
[14]
  Potency: inactive
[15]
  Potency: 18.8 µM (active) and 54.9 µM (active) and inactive
[16]
  Potency: 23.5 µM (active)

## Fc1ccc(C(c2ccc(F)cc2)N2CCNCC2)cc1
[1]
  Potency: inactive
[2]
  Potency: inactive
[4]
  Potency: inactive
[8]
  Potency: inactive
[9]
  Potency: inactive
[12]
  Potency: inactive
[13]
  Potency: inactive
[14]
  Potency: inactive
[15]
  Potency: inactive
[19]
  Potency: inactive
[16]
  Potency: inactive

## CN(C)C(=O)COC(=O)Cc1ccc(OC(=O)c2ccc(N=C(N)N)cc2)cc1
[20]
  max response: 5.33% (inactive)
[2]
  Potency: inactive
[3]
  Potency: inactive
[4]
  Potency: inactive
[5]
  Potency: inactive
[6]
  Potency: inactive
[7]
  Potency: inactive
[8]
  Potency: inactive
[9]
  Potency: inactive
[10]
  Potency: inactive
[11]
  Potency: inactive
[17]
  Potency: inactive
[18]
  Potency: inactive
[12]
  Potency: inactive
[13]
  Potency: inactive
[14]
  Potency: inactive
[15]
  Potency: inactive
[19]
  Potency: inactive
[16]
  Potency: inactive

## O=c1c(O)c(-c2ccc(O)cc2O)oc2cc(O)cc(O)c12
[1]
  Potency: inactive
[2]
  Potency: inactive
[4]
  Potency: inactive
[7]
  Potency: inactive
[8]
  Potency: inactive
[9]
  Potency: inactive
[11]
  Potency: inactive
[17]
  Potency: inactive
[18]
  Potency: inactive
[12]
  Potency: inactive
[13]
  Potency: inactive
[15]
  Potency: inactive
[19]
  Potency: inactive
[16]
  Potency: inactive

## CN1CCC[C@@H]1CCO[C@](C)(c1ccccc1)c1ccc(Cl)cc1
[20]
  Potency: 16.9 µM (active)
[2]
  Potency: 26.8 µM (active)
[3]
  Potency: 21.3 µM (active)
[4]
  Potency: 23.9 µM (active)
[5]
  Potency: 21.3 µM (active)
[6]
  Potency: 21.3 µM (active)
[8]
  Potency: 26.8 µM (active)
[9]
  Potency: inactive
[10]
  Potency: 21.3 µM (active)
[11]
  Potency: inactive
[18]
  Potency: 10.7 µM (active)
[12]
  Potency: inactive
[13]
  Potency: 23.9 µM (active)
[16]
  Potency: 26.6 µM (active)

## COc1ccc2c(c1)c(CC(=O)OC/C=C(\C)CC/C=C(\C)CCC=C(C)C)c(C)n2C(=O)c1ccc(Cl)cc1
[20]
  max response: -0.256% (inactive)
[2]
  Potency: inactive
[3]
  Potency: inactive
[4]
  Potency: inactive
[5]
  Potency: inactive
[6]
  Potency: inactive
[7]
  Potency: inactive
[8]
  Potency: inactive
[9]
  Potency: inactive
[10]
  Potency: inactive
[17]
  Potency: inactive
[18]
  Potency: inactive
[13]
  Potency: inactive
[14]
  Potency: inactive
[15]
  Potency: inactive
[19]
  Potency: inactive
[16]
  Potency: inactive

## Cc1cccc(C(=O)O)c1O
[20]
  max response: 6.77% (inactive)
[2]
  Potency: inactive
[3]
  Potency: inactive
[4]
  Potency: inactive
[5]
  Potency: inactive
[6]
  Potency: inactive
[7]
  Potency: inactive
[8]
  Potency: inactive
[9]
  Potency: inactive
[10]
  Potency: inactive
[11]
  Potency: inactive
[17]
  Potency: inactive
[12]
  Potency: inactive
[13]
  Potency: inactive
[14]
  Potency: inactive
[15]
  Potency: inactive
[19]
  Potency: inactive
[16]
  Potency: inactive

## CN1CCN(Cc2cc(-c3ccc4[nH]c(=O)oc4c3)co2)[C@@H](c2ccc(F)cc2)C1
[1]
  Potency: inactive
[2]
  Potency: inactive
[5]
  Potency: 42 µM (active)
[6]
  Potency: 42 µM (active)
[7]
  Potency: inactive
[8]
  Potency: inactive
[9]
  Potency: inactive
[10]
  Potency: 42 µM (active)
[18]
  Potency: 26.5 µM (active)
[13]
  Potency: inactive
[14]
  Potency: inactive
[15]
  Potency: inactive
[16]
  Potency: inactive

## Cc1cc(C(C)(C)C)cc(C)c1CC1=NCCN1
[20]
  max response: -8.22% (inactive)
[2]
  Potency: inactive
[3]
  Potency: inactive
[4]
  Potency: inactive
[5]
  Potency: inactive
[6]
  Potency: inactive
[7]
  Potency: inactive
[8]
  Potency: inactive
[9]
  Potency: inactive
[10]
  Potency: inactive
[11]
  Potency: inactive
[17]
  Potency: inactive
[12]
  Potency: inactive
[13]
  Potency: inactive
[14]
  Potency: inactive
[15]
  Potency: inactive
[19]
  Potency: inactive
[16]
  Potency: inactive

From PubChem BioAssay (Tox21)
